The values that follow come from the OligoGym collection.
Further: reference of the scale not given here.

For one assay, the target named is TAS1R2. In words: pooled miR-30 sensor sort-seq; sequence = guide strand. The settings on record: shRNA.
For ATAGGTGTCGCTGCTCACCAGC, the sensor-assay potency score (higher = more potent) was -0.83. Regarding TAGAAGAGGATCATGTAGCACT, the sensor-assay potency score (higher = more potent) was -0.0652. On the same count and under the same terms, as for TTCATATTCATCTTCAGTGTGG, the figure is 0.0168; as for TTCATCTTCAGTGTGGTTGAGG, -0.161. Same read-out and setting: as for TAGGCAGACATGAAGGTGCAGA, the figure is -0.389; as for TTGTTGATCTCCTCCACCGCAA, -0.437; as for TAGGACCACTCGTTATTCGGGC, -0.986. TAGCACACATCCACGATCTCAT: the sensor-assay potency score (higher = more potent) worked out at 0.125. TAGAAGGTCATGCTGAGGGTGA returned a sensor-assay potency score (higher = more potent) of -0.126. Sequence TAGACCGCAGAGTACACGCTGT displayed a sensor-assay potency score (higher = more potent) of -0.157.

In turn, TTGTCTCGCAGCTCATCGCTGA returned a sensor-assay potency score (higher = more potent) of -0.453.

Another assay has as its target TAS2R31. Described as above. The conditions noted are these: shRNA.
TCCAATAACAAATAGAACCACT yielded a sensor-assay potency score (higher = more potent) of -1.14. Sequence TTAACAGCAAAAAACATAGCAG gave a sensor-assay potency score (higher = more potent) of -0.409. With TTGATCTTCCAAGTCAAGTTTC, the sensor-assay potency score (higher = more potent) was -0.849.

The sequence AATAGAACCACTACCACACTGG displayed a sensor-assay potency score (higher = more potent) of 0.475. TTACAGTCGCATCTGAAAGGTA: the sensor-assay potency score (higher = more potent) is -0.265. On to TACAGTCGCATCTGAAAGGTAC, for which the sensor-assay potency score (higher = more potent) was -0.71. TTTTGTCCGTACAATCTCTTTC: the sensor-assay potency score (higher = more potent) is -0.469. In turn, TTCTTTTGTCCGTACAATCTCT came in with a sensor-assay potency score (higher = more potent) of -0.58.

TAGAACCACTACCACACTGGAA: the sensor-assay potency score (higher = more potent) was -1.01. On the same count and under the same terms, as for TAACAGCAAAAAACATAGCAGG, the figure is -0.785.

The next assay has as its target TBC1D10A. Described as above. The settings on record: shRNA.
Take TTGAGCATGTCCAGCCACTTGG: the sensor-assay potency score (higher = more potent) was -0.533. Sequence TTTTACACAAAGAACACCCCAC displayed a sensor-assay potency score (higher = more potent) of 0.708. The sequence TTGGGGGCTGAGTCCTTCGGGG showed a sensor-assay potency score (higher = more potent) of -1.22.

Turning to TTGTGCTTCTTGGCCATCCATT, the sensor-assay potency score (higher = more potent) was -1.02. Sequence TTGTTGAGCATGTCCAGCCACT yielded a sensor-assay potency score (higher = more potent) of -1.14. Same read-out and setting: the result for TTCTGCATCCAAGATAGCCTTG reads -0.737; that for TTTCTCGCTGTAGTAGCCGGGC, -0.648; that for TTGCTCAGCAGGCATATGCATG, -1.58.

Take TTCTGCTGTAACTTCACCTTGC: the sensor-assay potency score (higher = more potent) turned out to be 0.827.

On to TTCACAGAAGAACATGTCCCAG, for which the sensor-assay potency score (higher = more potent) was -0.889. Consider ATCGCCTCCAGTTTCTCGCTGT, for which the sensor-assay potency score (higher = more potent) is -0.233. In turn, TCACAGAAGAACATGTCCCAGA yielded a sensor-assay potency score (higher = more potent) of -0.251.

Another assay concerns the target TBC1D7. The description is as above. The conditions noted are these: shRNA.
In the case of TATCTTCTCTGCACTGTTCAGT, the sensor-assay potency score (higher = more potent) was 0.23. Same read-out and setting: the result for TAACTTCCCAGACTCCAGCTGA reads -0.346; that for TTCGACAGCTACAAAAACTAGG, -0.269. Take TTTGTTATCTTCTCTGCACTGT: the sensor-assay potency score (higher = more potent) was 0.575.

As to TTGCTCACGATCGCGTCTGAGC, the sensor-assay potency score (higher = more potent) was -1.01. The sequence TTTAATTGGTTCACAAAGCGTC displayed a sensor-assay potency score (higher = more potent) of -0.134. On to TTGTTATCTTCTCTGCACTGTT, for which the sensor-assay potency score (higher = more potent) was -0.778.
